According to PubChem BioAssay AID624465 (National Center for Advancing Translational Sciences (NCATS), 2012):
The whole screen tested about 360,000 compounds, of which about 300 (0.083%) were called active. No stated cut-off is given here; in the data, active means activation above about 40%; inconclusive means between about 15% and that limit; inactive means weaker than that. The sample as a whole holds a higher share of actives than the screen did.

target: D(2) dopamine receptor (Homo sapiens) (UniProt P14416); test: Beta-Arrestin HTS for Positive Allosteric Modulators of the Human D2 Dopamine Receptor: Agonists; settings: DiscoveRx PathHunter D2 beta-arrestin, luminescence, 90 min; active compounds read high; 100% = 57 uM dopamine signal
Sequence (P14416 whole entry, looked up): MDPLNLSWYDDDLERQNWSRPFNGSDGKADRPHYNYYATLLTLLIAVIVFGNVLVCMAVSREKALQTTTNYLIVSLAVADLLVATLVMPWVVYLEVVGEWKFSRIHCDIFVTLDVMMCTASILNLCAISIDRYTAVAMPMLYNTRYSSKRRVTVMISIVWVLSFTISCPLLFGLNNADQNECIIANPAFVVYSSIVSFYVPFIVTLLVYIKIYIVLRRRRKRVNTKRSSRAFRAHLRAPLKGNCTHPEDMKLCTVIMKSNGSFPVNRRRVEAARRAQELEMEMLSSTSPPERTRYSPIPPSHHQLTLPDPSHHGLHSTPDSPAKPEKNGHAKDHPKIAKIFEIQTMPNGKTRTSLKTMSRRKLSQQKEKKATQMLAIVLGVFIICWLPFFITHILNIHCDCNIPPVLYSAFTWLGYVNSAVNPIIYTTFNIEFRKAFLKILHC
Excerpt: There is great interest in identifying small molecule ligands for G-protein coupled receptors (GPCRs) as nearly 50% of all FDA-approved drugs target these important receptor proteins. […] Amongst the dopamine receptors (DARs), the D2 is arguably one of the most validated drug targets in neurology and psychiatry. For instance, all receptor-based antiparkinsonian drugs primarily work via stimulating the D2 DAR, whereas all FDA-approved antipsychotic agents are antagonists of this receptor. The D2 DAR is also therapeutically targeted in other disorders such as restless legs syndrome, tardive dyskinesia, Tourette's syndrome, and hyperprolactinemia.
To this end, a miniaturized qHTS screen was developed to be screened against the Molecular Libraries Small Molecule Repository (MLSMR). This assay seeks to identify agonists against the D2 DAR.
NIH Molecular Libraries Probe Production Network [MLPCN]
NIH Chemical Genomics Center [NCGC]
PI Name: David Sibley, National Institutes of Neurological Disorders and Stroke
DiscoveRx D2 cells were thawed from frozen stock and seeded at 2,100 cells/ 3 uL/well media (DiscoveRx Plating Reagent 2) with MultiDrop Combi dispenser (Thermo Scientific, Logan, UT) onto white tissue culture treated 1536-well Aurora plates (Brooks Automation, Chelmsford, MA) and allowed to attach overnight at 37 deg C, 5% CO2. Next, 23 nL/well of compound solutions in DMSO were added with a pintool transfer (Kalypsis, San Diego, CA). As the positive control, 1 uL/well dopamine (EC100, 57 uM final concentration) diluted in buffer (HBSS + 10 mM HEPES + SMB + 0.1% Tween-20) was dispensed to 1 column of each plate. The rest of the plate was dispensed with buffer only, 1 uL/well as well. The cells were stimulated by compounds or dopamine control for 90 minutes at 37 deg C, 5% CO2, after which 1.5 ul/well of DiscoveRx detection reagent was added with BioRAPTR FRD dispenser. The detection reagent was prepared by mixing of Galacton Star Substrate, Emerald II solution and PathHunter buffer (supplied by the assay kit) together at 1:5:19 proportion accordingly just prior to dispensing. The plates were incubated at ambient temperature for 1 hour and then the luminescent signal was read on ViewLux plate reader (PerkinElmer, Waltham, MA).

activation, inactive:
COc1ccccc1N1CCN(S(=O)(=O)CCNC(=O)c2ccc(OC(C)C)cc2)CC1 4.66%
OC[C@@H]1CN(Cc2cccs2)C[C@H](n2cnc3c(Nc4ccccc4)ncnc32)O1 -3.6%
Cc1ccc2cccc(S(=O)(=O)N3CCN(c4ccccc4F)CC3)c2n1 1.48%
O=[N+]([O-])c1ccc(CN2CC(N3CC=CC3)CS2(=O)=O)cc1 (stereo unspecified) -1.85%
CC(OC(=O)CNS(=O)(=O)/C=C/c1ccccc1)C(=O)Nc1ccc(S(=O)(=O)N2CCCC2)cc1 (stereo unspecified) 0.137%
CCOC(=O)C(CCOc1cccc(CC)c1)C(=O)OCC -1.01%
O=C(CN(C(=O)CNC(=O)c1cccs1)c1cccc(F)c1)NC1CCCCC1 -1.63%
CC(=O)Nc1ccc(CNc2nc(NCCN(C)C)nc3cc(-c4ccccc4)sc23)cc1 -1.9%
Brc1cnc2ccccc2c1N1CCCCC1 -0.246%
C[C@H](CO)N1C[C@H](C)[C@@H](CN(C)S(=O)(=O)c2ccc(F)cc2)OCc2cnnn2CCCC1=O -9.17%
CC(C)c1cccc(C(C)C)c1Nc1cn[nH]c1 8.06%
CC(=O)c1nn(-c2ccccc2)c(=Nc2ccccc2)cc1C -5.64%
CSCCC(NC(=O)COc1ccccc1)C(=O)N(C)CC(=O)Nc1ccc(C)cc1 (stereo unspecified) -3.34%
Cn1nc(C(F)(F)F)c(C(=O)Nc2cccc(C(F)(F)F)c2)c1SCc1ccc(Cl)cc1 2.52%
CCN1CCN(C(=O)/C=C\C(=O)O)CC1 -0.987%
CC(C)Oc1ccc(CN2CCC2(C)C(=O)NCc2ccc(C(F)(F)F)cc2)cc1 (stereo unspecified) -5.75%
CC(C)C1C(=O)N(Cc2cn(CCC3OCCO3)nn2)CCS(=O)(=O)N1Cc1ccc(-c2ccccc2C(F)(F)F)cc1 (stereo unspecified) -3.03%
COc1ccc(N2C(=O)C3C(C2=O)C(C(=O)c2ccccc2)N2CCCC32)cc1 (stereo unspecified) -3.43%
COc1ccc(OCc2nnc3n2N=C(c2ccccc2)C(CC(=O)O)S3)cc1 (stereo unspecified) -4.75%
COc1ccc(C2=Nc3ccccc3NC(=O)C2N(C(=O)c2cc3ccccc3[nH]2)c2ccccc2)cc1 (stereo unspecified) 2.65%
COc1cc([N+](=O)[O-])cc([N+](=O)[O-])c1NC(=O)N1CCOCC1 5.63%
CC(=O)c1c(N2CCN(c3ccc(F)cc3)CC2)nc(=S)n(-c2ccccc2)c1C -6.73%
CCCCC(=O)N(C)c1c(CC)nc2c(OCc3ccc(S(C)(=O)=O)cc3)cccn12 -2.46%
CNc1cncc(-c2cccc(C(=O)N3CCOCC3)c2)n1 -3.27%
CNC[C@@H]1Oc2c(NS(C)(=O)=O)cccc2C(=O)N([C@@H](C)CO)C[C@H]1C -2.2%
O=C1CCC(C(=O)N2CCCCO2)CN1Cc1cccc(C(F)(F)F)c1 (stereo unspecified) 1.46%
COc1cccc(C(O)c2ncc(-c3ccc4ccccc4c3)[nH]2)c1 (stereo unspecified) -2.42%
CC1CCc2c(sc3c2C2=NS(=O)(=O)CCN2C=N3)C1 (stereo unspecified) -1.75%
CCCCN(Cc1ccccc1)C(=O)C1CCN(Cc2sccc2C)CC1 -2.44%
O=C(Nc1ccccc1N1CCOCC1)c1ccc(OCc2cscn2)cc1 9.98%
CC(=O)NC(c1ccccc1)c1nc(-c2cccc(C(C)C)c2)cs1 (stereo unspecified) 1.91%
Oc1cc2c(cc1O)CN(C(=S)NCCc1ccc(Cl)cc1)CCC2 -1.87%
CCC(=O)OCc1c(C(F)(F)F)nn(C)c1Oc1cccc(C(F)(F)F)c1 -2.87%
COCc1[nH][nH]c(=O)c1C=Nc1ccc(F)cc1F -3.8%
COc1ccc(N(CC(=O)NC2CCCC2)C(=O)CS(=O)CC(=O)Nc2ccc3c(c2)OCO3)cc1 (stereo unspecified) -1.02%
Cn1nc(C(=O)OCC(=O)N(Cc2ccccc2)C(C)(C)C)c2ccccc2c1=O -5.43%
O=S(=O)(NCCS(=O)(=O)N1CCN(c2ccccc2)CC1)c1ccc(F)cc1 -3.38%
O=c1ccn([C@@H]2O[C@H](CNS(=O)(=O)c3cc4ccccc4s3)[C@@H](O)[C@H]2O)c(=O)[nH]1 -2.86%
OCCN1CCN(c2ncnc3c2ncn3[C@H]2CN(Cc3ccco3)C[C@@H](CO)O2)CC1 2.19%
Cc1ccc(N=C2NC(=O)c3cccc([N+](=O)[O-])c32)cc1 1.24%
O=C(O)CCCC(=O)Nc1ccc(Oc2cccc(C(F)(F)F)c2)nc1 -2.77%
CN(C)C(=O)CCC(=O)N1CCCCC1C(=O)Nc1ccc(Oc2ccccc2F)cc1 (stereo unspecified) -8.59%
Cc1ccc(S(=O)(=O)N(CC(=O)Nc2cccc([N+](=O)[O-])c2)Cc2ccc(Cl)cc2)cc1 -7.47%
COc1ccc(C(=O)NCC2CCCO2)cc1S(=O)(=O)NCc1ccc(Cl)cc1 (stereo unspecified) 0.708%
CO/N=C/c1cn(-c2ccc(Cl)cc2)nn1 -5.2%
Cc1cc(C)cc(N(CC(=O)N2CC=C(c3ccccc3)CC2)S(=O)(=O)c2c(C)noc2C)c1 0.128%
CC1CCN(c2nc3c(c(=O)[nH]c(=O)n3C)n2CCCc2ccccc2)CC1 1.37%
c1cnc(N2CCN(c3ccc4ccccc4n3)CC2)nc1 -9.01%
N#CC1(Nc2ccc3c4c(cccc24)CC3)CCCCC1 -1.77%
CC(C)c1ccc(S(=O)(=O)N2CCN(C(=O)CN3C(=O)NC(C)(c4ccccc4)C3=O)CC2)cc1 (stereo unspecified) 1.77%
CC(C)c1ccc(N(C(=O)c2ccco2)C(C(=O)NC2CCCC2)c2cccnc2)cc1 (stereo unspecified) 1.27%
CCCOc1cc(C)c(S(=O)(=O)n2nnc3ccccc32)cc1C 2.16%
Cc1ccc(CN2CCN(/N=C/c3ccco3)CC2)c(C)c1 -3.14%
CN(CCc1ccccn1)C1CCCN(S(=O)(=O)c2ccccc2Cl)C1 (stereo unspecified) 4.32%
O=C(CN1CCN(S(=O)(=O)c2ccc3ccccc3c2)CC1)NC(=O)NC1CCCCC1 -2.7%
O=c1ccc2cc(S(=O)(=O)N3CCN(c4ccccc4)CC3)ccc2o1 -0.365%
Cc1ccccc1Nc1scc(-c2ccc(Br)cc2)[n+]1-c1ccccc1C -4.78%
CN1C(=O)/C(=C/C=C2\SCCN2C)OC1=S -3.31%
O=C(CN1CCN(C(=O)c2ccco2)CC1)Nc1ccc(Cl)c(C(F)(F)F)c1 -0.549%
O=C(OCC(=O)N1CCN(C(=O)c2ccco2)CC1)c1c(Cl)cccc1Cl -10.9%
Nc1ncnc2c1ncn2[C@@H]1O[C@H](C(=O)N2CCCN(Cc3ccccc3F)CC2)[C@@H](O)[C@H]1O -3.13%
CCN1C(=O)C(=O)N(CC(=O)Nc2cc(C)ccc2C)C1=O -2.03%
COc1cccc(CNc2nc(NCc3cccs3)nc3ccsc23)c1 -1.88%
COc1cccc(OCc2cc(C(=O)N3CCN(C(=O)c4ccco4)CC3)no2)c1 2.91%
C/C=C/C(=O)Nc1nnc(C(C)C)s1 -0.338%
CC(=O)NN=C(C)c1ccc(NC(=O)C2CC2)cc1 -2.2%
COC(=O)C1CC2=C(CC(C)(C)CC2=O)N(c2ccccc2)C1=O (stereo unspecified) -1.92%
CON(C)S(=O)(=O)c1ccc2c(c1)NC(=O)C1CCCN21 (stereo unspecified) -0.103%
COc1cc(C(=S)N2CCOCC2)cc(OC)c1OC(=O)c1cc([N+](=O)[O-])c(C)c([N+](=O)[O-])c1 4.7%
O=C(CSc1ccccn1)Nc1nc2c(ccc3ccccc32)s1 -0.569%
O=C1/C(=C\c2ccc([N+](=O)[O-])cc2)CS(=O)(=O)C/C1=C/c1ccc([N+](=O)[O-])cc1 -8.23%
CCOC1=C2CN(S(=O)(=O)c3ccc(C)cc3)[C@H](c3cccs3)C[C@H]2[C@H]2C(=O)N(c3ccccc3)C(=O)[C@H]2C1 -3.55%
CCCC(=O)N1c2ccc(-c3csc(N)n3)cc2CC1C (stereo unspecified) 2.86%
Cc1nc(-c2ccc(F)cc2)c(CC(=O)N(C)CC(=O)Nc2c(C)cccc2C)s1 0.938%
O=C(CC1SC(=Nc2ccccc2)N(Cc2ccccn2)C1=O)Nc1cccc(Cl)c1 (stereo unspecified) 0.599%
OCCN1CCN(CCO)C1=S -3.52%
CNC(=O)c1csc(Cc2c(Cl)sc3ccc(Cl)cc23)n1 4.37%
COc1cccc(C(NC(C)=O)c2nc(-c3ccccc3OC)cs2)c1 (stereo unspecified) -6.01%
O=C1CSC(=O)N1CCOCCN1C(=O)CSC1=O -0.569%
CN1OC[C@@H]2CN(C(=O)c3cccnc3)[C@H](c3ccc(N4CCCCC4)cc3)C[C@@H]21 -5.55%
NC(=O)C(Cc1ccccc1)NC(=O)C12CC3CC(CC(C3)C1)C2 (stereo unspecified) -2.84%
CC1(C)C(=O)C2(CCCCC2)C(=O)OC1c1cccs1 (stereo unspecified) -2.99%
COc1ccc(CC(=O)NC(C)c2ccc(Cl)c(Cl)c2)cc1S(=O)(=O)N1CCOCC1 (stereo unspecified) -3.32%
CCCN(CCC)c1c([N+](=O)[O-])c(=O)oc2ccccc12 -4.9%
CN(C)CCNC(=O)c1ccc(-c2cn3c(-c4ccc(Oc5ccccc5)cc4)cnc3cn2)cc1 3.24%
Cc1cc(C)cc(C(=O)N(CCc2ccccc2)C2=CC3CCC(C2)N3C)c1 (stereo unspecified) 0.198%
COc1ccc(-c2ccc3[nH]c4c(c3c2)CCN2C[C@H]3[C@H](C)ON(C)[C@H]3C[C@@H]42)cc1 -8.14%
Cc1ccc(Sc2cc(N3CCOCC3)nc(-c3ccccc3)n2)cc1 2.6%
O=C(CSc1nc2cccc(F)c2c(=O)n1-c1ccccc1)Nc1ccc2c(c1)CCC2 0.472%
COc1ccc(S(=O)(=O)N(C)C[C@H]2OCc3cnnn3CCCC(=O)N([C@H](C)CO)C[C@H]2C)cc1 4.14%
CCC(=O)N1c2ccc(S(=O)(=O)NCc3ccco3)cc2CC1C (stereo unspecified) 4.56%
N#CC1=C(N)N(c2ccc(F)cc2)C(=O)C1 -1.46%

activation, active:
O=C(c1cccs1)N1CCN(Cc2ccc3c(c2)OCO3)CC1 46.9%
COc1cccc(OC)c1OCCN1CCN(C(=O)c2ccco2)CC1 44.2%
COc1ccc(C(=O)O/N=C(\N)c2ccccn2)cc1[N+](=O)[O-] 42.1%
CC(C)(C)C(=O)OCc1nc(-c2ccc(O)c(O)c2)cs1 78%
COc1cc(C(=S)N2CCOCC2)cc(OC)c1OC(=O)c1ccc([N+](=O)[O-])cc1[N+](=O)[O-] 48%
CC(=O)NC(c1ccccc1)c1nc(-c2ccccc2C)cs1 (stereo unspecified) 73.4%
O=C(c1ccco1)N1CCN(Cc2cccc(C(F)(F)F)c2)CC1 41.8%
CCCN(CCc1ccccc1)C1CCc2c(O)cccc2C1 (stereo unspecified) 56.1%
Cc1ccc(CN2CCN(c3ncccn3)CC2)c(C)c1 101%
